Values without a mark were called inactive. Records with an inconclusive call do not appear. The source made the active and inactive calls. Calls come from the whole dose curve; as a rule, active = well fitted curve in the direction sought with a large enough effect in the repeat runs; inconclusive = weak or mixed curves; inactive = no such curve, though single readings can be large; an effect the other way counts as inactive or inconclusive.

A short description of assay [1]: A CellTox Green Cytotoxicity Assay to monitor cytotoxicity in HEK293 cells - 40 hour (AID 1224871). Note: nearly all actives have a fitted effect of over 45% in size. Note: potency is the fitted concentration of half-maximal effect. The essentials:
(§1)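 Nonlytic real-time cytotoxicity: HEK293 + CellTox Green reagent plated, 5 h preincubation, pintool compound addition (23 nL in DMSO), 37 C for 40 h, fluorescence measured at successive time points.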

The nature of assay [2]: qHTS RealTime-Glo MT Cell Viability Assay in HepG2 cells - 8 hour (AID 1224873). Note: nearly all actives have a fitted effect of over 55% in size. The procedure, abridged: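 HepG2 cells (600/well) mixed with RealTime-Glo MT reagent, settled 5 h at 37 C/5% CO2 before compound addition. Nonlytic NanoLuc luminescence from viable-cell prosubstrate reduction read repeatedly during 40 h treatment at 37 C.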
Background: Quantitative high-throughput screening tests each substance at several concentrations.

Assay [3] can be described thus: qHTS RealTime-Glo MT Cell Viability Assay in HEK293 cells - 40 hour (AID 1224874). Note: nearly all actives have a fitted effect of over 50% in size. The following applies: RealTime-Glo luminescence; max response: hits give low values. The essentials: (§2)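 Cells were seeded together with NanoLuc luciferase and a prosubstrate that viable cells reduce to a luciferase substrate. After a 5 h incubation at 37 C/5% CO2, compounds were added and luminescence was measured repeatedly during 40 h of treatment.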

Assay [4] can be described thus: A CellTox Green Cytotoxicity Assay to monitor cytotoxicity in HEK293 cells - 24 hour (AID 1224875). Note: nearly all actives have a fitted effect of over 45% in size. Note: potency is the fitted concentration of half-maximal effect. The essentials: as §1
Assay [5] is described as follows: A CellTox Green Cytotoxicity Assay to monitor cytotoxicity in HepG2 cells - 16 hour (AID 1224876). Note: nearly all actives have a fitted effect of over 45% in size. Note: potency is the fitted concentration of half-maximal effect. The procedure, abridged: (§3)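 Read-out is fluorescence of a cyanine dye excluded from live cells that stains DNA of dead HepG2 cells, with signal proportional to cytotoxicity. Plates were read at 0, 8, 16, 24, 32 and 40 h after compound addition.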
Assay [6] is described as follows: qHTS RealTime-Glo MT Cell Viability Assay in HepG2 cells - 32 hour (AID 1224877). Note: nearly all actives have a fitted effect of over 55% in size. The procedure, abridged: (§4)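 Compound treatment began 5 h after plating HepG2 cells (600/well) with NanoLuc luciferase and prosubstrate. Plates stayed at 37 C for 40 h; luminescence was captured at six time points, 0 h through 40 h.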
Assay [7] in a line: A CellTox Green Cytotoxicity Assay to monitor cytotoxicity in HepG2 cells - 40 hour (AID 1224879). Note: nearly all actives have a fitted effect of over 40% in size. Note: potency is the fitted concentration of half-maximal effect. The essentials: as §3
The nature of assay [8]: qHTS RealTime-Glo MT Cell Viability Assay in HEK293 cells - 0 hour (AID 1224880). Note: nearly all actives have a fitted effect of over 45% in size. Note: potency is the fitted concentration of half-maximal effect. The essentials: as §2
Assay [9] in a line: A CellTox Green Cytotoxicity Assay to monitor cytotoxicity in HEK293 cells - 32 hour (AID 1224881). Note: nearly all actives have a fitted effect of over 40% in size. Note: potency is the fitted concentration of half-maximal effect. The procedure, abridged: as §1
The nature of assay [10]: A CellTox Green Cytotoxicity Assay to monitor cytotoxicity in HepG2 cells - 0 hour (AID 1224882). Note: nearly all actives have a fitted effect of over 35% in size. The procedure, abridged:
as §3

Assay [11] is described as follows: A CellTox Green Cytotoxicity Assay to monitor cytotoxicity in HepG2 cells - 32 hour (AID 1224883). Note: nearly all actives have a fitted effect of over 50% in size. Note: potency is the fitted concentration of half-maximal effect. The essentials:
as §3

Assay [12] can be described thus: A CellTox Green Cytotoxicity Assay to monitor cytotoxicity in HEK293 cells - 8 hour (AID 1224884). Note: nearly all actives have a fitted effect of over 35% in size. Note: potency is the fitted concentration of half-maximal effect. The essentials:
as §1

Assay [13] in a line: qHTS RealTime-Glo MT Cell Viability Assay in HepG2 cells - 16 hour (AID 1224885). Note: nearly all actives have a fitted effect of over 50% in size. The essentials:
as §4

Assay [14] in a line: qHTS RealTime-Glo MT Cell Viability Assay in HEK293 cells - 24 hour (AID 1224886). Note: top concentration of the series differs between compounds; nearly all actives have a fitted effect of over 50% in size. The procedure, abridged: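 Quantitative high-throughput screen of the Tox21 10K library in HEK293: cells and RealTime-Glo reagents plated together, compound added at 5 h, luminescence monitored through 40 h at 37 C.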
Assay [15] can be described thus: qHTS RealTime-Glo MT Cell Viability Assay in HEK293 cells - 8 hour (AID 1224887). The essentials: as §2
Assay [16] in a line: A CellTox Green Cytotoxicity Assay to monitor cytotoxicity in HEK293 cells - 16 hour (AID 1224888). Note: nearly all actives have a fitted effect of over 35% in size. Note: potency is the fitted concentration of half-maximal effect. The procedure, abridged:
as §1

Assay [17] is described as follows: qHTS RealTime-Glo MT Cell Viability Assay in HepG2 cells - 0 hour (AID 1224889). Note: nearly all actives have a fitted effect of over 50% in size. Note: potency is the fitted concentration of half-maximal effect. The procedure, abridged: as §4
Assay [18] can be described thus: A CellTox Green Cytotoxicity Assay to monitor cytotoxicity in HepG2 cells - 24 hour (AID 1224878). Note: nearly all actives have a fitted effect of over 45% in size. Note: potency is the fitted concentration of half-maximal effect. The procedure, abridged:
as §3

A short description of assay [19]: A CellTox Green Cytotoxicity Assay to monitor cytotoxicity in HepG2 cells - 8 hour (AID 1224890). Note: nearly all actives have a fitted effect of over 45% in size. Note: potency is the fitted concentration of half-maximal effect. The essentials:
as §3
% is set by controls: 0 for no effect and ±100 for the full control effect.

For `CC(C)Nc1ccc(NC(C)C)c2c1C(=O)c1ccccc1C2=O`, the Potency in assay [1] was 25.5 µM (active); in [4] it was 25.5 µM (active); in assay [7] it was 8.07 µM (active); in assay [9], 25.5 µM (active); in [11] it was 9.06 µM (active). Moreover, the Potency entry in [2], in assay [5], in assay [6], in assay [8], in [10] and in assay [12] was “inactive” throughout. Further, the Potency entry in [13], in assay [14], in [15], in [16] and in [17] was “inactive” throughout. In addition, the max response in [3] is -6.09%.

For the molecule `O=C(O)c1ccc(S(=O)(=O)O)cc1C(=O)O`, the Potency result in assay [1], in assay [2], in [4], in assay [5], in assay [6] and in [18] was “inactive” throughout. Further, the Potency entry in [7], in assay [8], in assay [9], in [10], in assay [12] and in assay [13] was “inactive” each time. Also, the Potency result in assay [16] and in assay [19] was “inactive” in each case.

As to `c1ccc(C(O[C@H]2CCCN(CCc3ccc4c(c3)OCO4)C2)c2ccccc2)cc1`, the Potency result in [1], in [2], in assay [4], in [6], in [8] and in assay [9] was “inactive” throughout. Further, the Potency result in assay [10], in assay [12], in assay [13], in assay [15], in [16] and in assay [17] was “inactive” each time. Moreover, in assay [3], the max response was -24.8%.

Take `CCC(=O)O[C@]1(C(=O)CCl)[C@@H](C)C[C@H]2[C@@H]3CCC4=CC(=O)C=C[C@]4(C)[C@@]3(F)[C@@H](O)C[C@@]21C`: the Potency result in assay [1], in assay [2], in [4], in assay [5], in assay [6] and in assay [18] was “inactive” in each case. Also, the Potency result in assay [7], in [8], in assay [9], in assay [10], in [12] and in [13] was “inactive” in each case. The Potency entry in assay [15], in assay [16], in assay [17] and in assay [19] was “inactive” in each case.

Consider `O[C@@H](COc1cccc2ncccc12)CN1CCN(C2c3ccccc3[C@@H]3[C@H](c4ccccc42)C3(F)F)CC1` (stereo partly drawn), for which the Potency result in [1], in assay [4], in [5], in assay [18], in [7] and in assay [8] was “inactive” throughout. Also, the Potency entry in assay [9], in assay [10], in assay [11], in [12], in assay [16] and in assay [17] was “inactive” in each case. The Potency entry in [19] was “inactive”.

With `CCCCCCCCCCCCN1CCCCCC1=O`, the Potency entry in assay [1], in assay [4], in assay [6], in [8], in [9] and in assay [12] was “inactive” throughout. The Potency entry in assay [13], in assay [16] and in assay [17] was “inactive” in each case.

As to `NC(=O)C(c1ccccc1)(c1ccccc1)[C@@H]1CCN(CCc2ccc3c(c2)CCO3)C1`, the Potency was 21.3 µM (active) in assay [1]; 21.3 µM (active) in assay [4]; 23.9 µM (active) in assay [5]; 21.3 µM (active) in assay [18]; 23.9 µM (active) in [7]; 21.3 µM (active) in assay [9]. For the same molecule, the Potency is 23.9 µM (active) in [11], 21.3 µM (active) in assay [12], 21.3 µM (active) in assay [16] and 21.3 µM (active) in assay [19]. Further, the Potency entry in [2], in assay [6], in assay [8], in assay [13], in [15] and in assay [17] was “inactive” throughout.

For `CCCCc1nc2cccnc2n1Cc1ccc(-c2ccccc2-c2nnn[nH]2)cc1`, the Potency entry in assay [1], in assay [4], in [5], in assay [6], in assay [18] and in assay [7] was “inactive” throughout. Besides, the Potency result in assay [9], in assay [10], in assay [11], in assay [12], in assay [13] and in assay [16] was “inactive” in each case. For the same molecule, in [19], the Potency entry was “inactive”. Moreover, the figures for the Potency in [8] and in assay [17] were 21.9 µM (active) and 24.5 µM (active), respectively.
